# IDE cell activ = IDE (human) activation, cell-based; activation, % at 5.96 µM; HEK cells, FAbeta-B cleavage, fluorescence polarization; 0% vehicle, 100% cell-free pure enzyme wells; 340,000 compounds, 0.073% hits; AID 493087;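 active = activation above the mean of all tested compounds plus 3 SD, set per screening campaign, cut at about 17% in these data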
# Mot1-301 SUMO = SUMOylation pathway inhibition by Mot1-301 growth rescue; S. cerevisiae Mot1-301 growth rescue, ATP luminescence, 38.5C; percent above DMSO median, 100 means doubled; growth rescue, % at 18.8 µM; 320,000 compounds, 1% hits; AID 2716;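 active = every valid replicate shows activation above 250% relative to neutral control wells; inactive = the rest, any valid replicate at or below 250%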
# LANA-H2A inh = blocks KSHV LANA binding to histone H2A/H2B | 320,000 compounds, 0.6% hits | cell-free LANA-H2A/H2B peptide, fluorescence polarization | inhibition, % (concentration not given with the values); in the data active = inhibition mostly above about 10%, no sharp cut-off; inactive = mostly below about 6.7%
# HDAC3 inhib = human HDAC3 inhibition. recombinant HDAC3, fluorogenic peptide/trypsin coupled, fluorescence. inhibition, % at 8.3 µM. 320,000 compounds, 0.15% hits. AID 2718; in the data active = inhibition above about 26%, passing the limit was not always enough
# IDE inh = inhibits human insulin-degrading enzyme in HEK cells; P14735; FAbetaB cleavage, fluorescence polarization; inhibition, % at 5.59 µM; 320,000 compounds, 0.41% hits; AID 434962;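 active = percent inhibition above the average of all tested compounds plus 3 SD, set per screening campaign, cut at about 16% in these data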;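 also: IDE supplied by intact live HEK cells; FP after avidin binding of uncleaved biotin substrate so inhibition keeps polarization high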
# IDE inh confirm = cellular human IDE inhibition, confirmation; shares compounds with IDE inh; HEK cells, FAbetaB cleavage, fluorescence polarization; inhibition, % at 5.59 µM; 1,200 compounds, 51% hits; AID 435028;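 active = mean inhibition across triplicate wells above the cutoff set by the earlier primary insulin-degrading enzyme screen, cut at about 16% in these data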
# HEK293 tox = kills HEK cells in IDE inhibitor counter-screen. HEK293 cytotoxicity, ATP luminescence. inhibition, % at 5.59 µM. 1,200 compounds, 28% hits. shares compounds with IDE inh; in the data active = inhibition above about 22%
# A number is an active result; i = inactive; nt = no result given. Sampled rows, rich in hits. Any-hit rate of the full collection: about 2.1%.
SMILES,IDE cell activ,Mot1-301 SUMO,LANA-H2A inh,HDAC3 inhib,IDE inh,IDE inh confirm,HEK293 tox
O=C(CN1CCN(S(=O)(=O)c2cccc(Br)c2)CC1)NCCc1cccs1,i,i,i,i,i,nt,nt
Cc1cccc(C)c1NC(=O)CCCCCC1NC(=O)NC1C (stereo not given),i,i,i,i,22,i,i
COc1cc(C2C(C#N)=C(C)NC3=C2C(=O)CC(C)(C)C3)ccc1OCCO (stereo not given),i,i,i,i,i,nt,nt
CCN1C(=O)/C(=C/C=C2\N(CC)c3cc(S(=O)(=O)N(C)C)ccc3N2c2ccccc2)SC1=S,i,i,i,i,18,74,32
COc1ccc(Cl)cc1NC(=O)CN(C)C(=O)Cc1ccc2c(c1)CCC2,i,i,i,i,18.4,19.1,i
N#C/C(N=Nc1ccccc1O)=N\Nc1ccccc1O,i,i,i,i,i,nt,nt
Cc1ccc(S(=O)(=O)N2CCCCC2C)cc1[N+](=O)[O-] (stereo not given),i,i,i,i,i,nt,nt
CN(C)c1ccc2c(c1)OC(N)=C(C#N)C2c1cccc(F)c1 (stereo not given),i,i,i,i,28,16,72
CN(C(=O)c1ccc(S(=O)(=O)N(C)C)cc1)c1ccc2ccccc2c1,i,i,i,i,i,nt,nt
COCCN(C(=O)COC(=O)CSc1ccc(Cl)cc1)c1c(N)n(Cc2ccccc2)c(=O)[nH]c1=O,i,i,i,i,i,nt,nt
O=C(O)c1ccc(N2CCCCCC2)c(N2C(=O)c3ccccc3C2=O)c1,i,i,i,i,i,nt,nt
Cc1ccc(-c2ccccc2NC(=O)CS(=O)CC(=O)Nc2ccc(C)c(Cl)c2)o1 (stereo not given),i,i,i,i,26,i,i
O=C(COC(=O)c1cc(-c2ccc(Cl)s2)nc2ccccc12)NCc1ccco1,i,i,i,i,i,nt,nt
Cn1nc(N)c2c(-c3ccc(Cl)cc3)c(C#N)c(N)nc21,i,i,i,i,16,i,i
CCC(C)C(N)C(=O)N1CCCC1C(=O)NC(C(=O)O)C(C)CC (stereo not given),i,nt,nt,nt,nt,nt,nt
COc1cccc(/C=N/n2c(SC)nnc2-c2ccccc2)c1O,i,i,i,i,25,40,27
CCOc1ccc(NC(=O)CSc2nc3[nH]ncc3c(=O)n2-c2ccccc2OC)cc1,i,i,i,i,62,i,i
COc1cc(-c2noc(CCCC(=O)Nc3cccnc3)n2)cc(OC)c1OC,i,i,i,i,16,i,i
Cc1nnc(-c2ccccc2)c(=O)n1/N=C/c1c(O)ccc2ccccc12,i,i,i,i,53.5,39.8,57.4
CC(C)Oc1ccc(S(=O)(=O)N2CCOCC2)cc1NC(=O)c1cccc(S(=O)(=O)N2CCCC2)c1,i,nt,nt,nt,nt,nt,nt
CC1=CC(C)(C)Nc2ccc(OC(=O)CN3C(=O)CCC3=O)cc21,i,i,i,i,26.5,32.2,91.8
Cc1ccc2nc(-c3ccc(SCC(=O)N4CCc5ccccc54)nc3)[nH]c2c1,i,i,i,i,26,i,i
O=C(C1CCCCC1)N1CCN(c2ccnc3cc(Cl)ccc23)CC1,i,i,i,i,24,23,42
CC(C)/C=C1\CC/C(=C\c2ccc(N(C)C)cc2)C1=O,i,i,nt,nt,67.6,144.2,i
COc1ccc(C=C(c2nc3ccccc3s2)c2nc3ccccc3s2)cc1O,i,i,i,i,i,nt,nt
Nn1c(-c2cccc(O)c2)nnc1-c1cccc(O)c1,i,nt,nt,nt,nt,nt,nt
O=C(CNC(=O)c1ccc(Oc2ccccc2)cc1)OCc1ccc(Br)cc1,i,i,i,i,28,i,i
COC(=O)c1cccc(NC(=O)CCCN2C(=O)NC3(CCCC3)C2=O)c1,i,nt,nt,nt,nt,nt,nt
O=C(CN1CCN(Cc2ccccc2Cl)CC1)N/N=C/C=C/c1ccccc1[N+](=O)[O-],i,i,i,i,22,i,i
COc1cc(-c2cc(=O)c3ccccc3o2)ccc1O,i,i,i,i,25,24,i

# Bioassay records (PubChem BioAssay)
